In general, AC50 refers to the midpoint of the concentration-response curve, whichever way the signal moves.

Consider six compounds from PubChem BioAssay (EPA / NIEHS).

Results filed as inconclusive are left out. Active and inactive are the calls of the source. The calls were made as follows, unless noted: active = hit-call score of the fitted dose curve at least 0.9, where 1 is the maximum; inconclusive = response in the unintended direction; inactive = score below 0.9.

Assay [1] concerns the target Hepatocyte nuclear factor 6 (Homo sapiens) (UniProt Q9UBC0). Kind of assay: ATG_HNF6_CIS: Attagene CIS-FACTORIAL HepG2 Assay for human Hepatocyte Nuclear Factor 6 (HNF6) (AID 2282952; active = hit-call score of the fitted dose curve at least 0.9, where 1 is the maximum; inactive = score below 0.9). As to conditions: HepG2 Attagene cis-factorial HNF6 reporter transcription; actives raise or lower the signal. The procedure, abridged:
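Endogenous transcription factor activity in human HepG2 liver cells was captured through cis-regulated reporter constructs. After 24 h treatment, reporter mRNA was measured by RT-PCR with capillary electrophoresis, and activity was fitted in both directions relative to DMSO.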

The target in assay [2] is Heat shock factor protein 1 (Homo sapiens) (UniProt Q00613). Kind of assay: ATG_HSE_CIS: Attagene CIS-FACTORIAL HepG2 Assay for human Heat Shock Transcription Factor 1 (HSE) (AID 2282953; active = hit-call score of the fitted dose curve at least 0.9, where 1 is the maximum; inactive = score below 0.9). The note with it: HepG2 HSE cis-reporter, Attagene RNA transcription; actives raise or lower the signal. The method, boiled down:
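After a 24 h incubation with test chemical, transfected HepG2 cells were harvested for RNA; reporter transcripts were measured by RT-PCR and capillary electrophoresis. Values reflect gain or loss of signal relative to DMSO.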

Assay [3] can be described thus: ATG_PBREM_CIS: Attagene CIS-FACTORIAL HepG2 Assay for human Phenobarbital-responsive Enhancer Module (PBREM) (AID 2282955; active = hit-call score of the fitted dose curve at least 0.9, where 1 is the maximum; inactive = score below 0.9). As to conditions: HepG2 PBREM cis-reporter, Attagene multiplexed transcription; actives raise or lower the signal. The procedure, abridged:
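Measures endogenous factor action on a phenobarbital-responsive enhancer module. HepG2 transiently carrying cis reporters, 24 h treatment, mRNA read-out by RT-PCR plus capillary electrophoresis.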

Assay [4] has as its target Signal transducer and activator of transcription 3 (Homo sapiens) (UniProt P40763). Kind of assay: ATG_STAT3_CIS: Attagene CIS-FACTORIAL HepG2 Assay for human Signal Transducer and Activator of Transcription 3 (STAT3) (AID 2282963; active = hit-call score of the fitted dose curve at least 0.9, where 1 is the maximum; inactive = score below 0.9). As to conditions: HepG2, Attagene cis-factorial STAT3 reporter transcription; actives raise or lower the signal. The procedure, abridged: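 Cis-factorial format: endogenous transcription factors in HepG2 drive transfected reporter units. After 24 h treatment, reporter RNA was reverse-transcribed, amplified, FAM-labelled and HpaI-digested before CE analysis; activity scored in both directions against DMSO.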

A short description of assay [5]: ATG_M_06_TRANS: Attagene TRANS-FACTORIAL HepG2 Assay for M06 Transcription Factor (Internal Marker) (AID 2282983). As to conditions: HepG2 Attagene TRANS M06 internal marker reporter. The procedure, abridged:
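Human liver HepG2 cells bearing transiently transfected chimeric NR-GAL4 reporter units were treated with chemicals for 24 h. Total RNA was reverse-transcribed, reporter sequences amplified and labelled, then quantified by capillary electrophoresis. Activity was fitted upward relative to DMSO.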

Assay [6] is described as follows: ATG_NF_kB_CIS: Attagene CIS-FACTORIAL HepG2 Assay for human Nuclear Factor Kappa B (NF-kB) (AID 2282991; active = hit-call score of the fitted dose curve at least 0.9, where 1 is the maximum; inactive = score below 0.9). As to conditions: HepG2 Attagene cis-factorial NF-kB reporter mRNA; actives raise or lower the signal. The procedure, abridged: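 Fluorescence of labelled RT-PCR products separated by capillary electrophoresis gives reporter mRNA levels from transfected HepG2 cells exposed 24 h; values are fitted in both directions relative to DMSO.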

Assay [7] is described as follows: ATG_NRF2_ARE_CIS: Attagene CIS-FACTORIAL HepG2 Assay for human Nuclear Factor Erythroid 2 Related Factor 2 (NFR2) response to Antioxidant Response Elements (ARE) (AID 2282992; active = hit-call score of the fitted dose curve at least 0.9, where 1 is the maximum; inactive = score below 0.9). The note with it: HepG2 Attagene ARE/NRF2 reporter, transcription factor activity; actives raise or lower the signal. The method, boiled down:
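Endogenous transcription factor activity in human liver HepG2 cells is tracked via a cis-element-driven reporter within a multiplexed set. mRNA induction is read by RT-PCR and capillary electrophoresis after 24 h, with DMSO as baseline.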

The nature of assay [8]: ATG_Oct_MLP_CIS: Attagene CIS-FACTORIAL HepG2 Assay for human Octamer-Binding Transcription Factor (Oct) (AID 2282993; active = hit-call score of the fitted dose curve at least 0.9, where 1 is the maximum; inactive = score below 0.9). The note with it: HepG2 Attagene cis-factorial Oct reporter, mRNA; actives raise or lower the signal. The procedure, abridged: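 Cells of the HepG2 line express promoter-controlled reporter sequences whose mRNA levels, after 24 h treatment, are measured by RT-PCR and capillary electrophoresis. Increases and decreases are scored relative to DMSO.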

The target of assay [9] is human Peroxisome Proliferator-activated Receptor alpha (PPARa), PPARA (gene 5465) (UniProt Q07869). Nature of the assay: ATG_PPARa_TRANS: Attagene TRANS-FACTORIAL HepG2 Assay for human Peroxisome Proliferator-activated Receptor alpha (PPARa) (AID 2283001). The method, boiled down: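 Transfected HepG2 cells treated with test chemical for 24 h. RNA isolated, reverse-transcribed with oligo(dT), PCR-amplified, FAM-labelled and HpaI-digested. Fragments sized by capillary electrophoresis; gain-of-signal fit relative to DMSO.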
Sequence of human Peroxisome Proliferator-activated Receptor alpha (PPARa), PPARA (gene 5465) (Q07869 whole entry, looked up, the tested form may be a part): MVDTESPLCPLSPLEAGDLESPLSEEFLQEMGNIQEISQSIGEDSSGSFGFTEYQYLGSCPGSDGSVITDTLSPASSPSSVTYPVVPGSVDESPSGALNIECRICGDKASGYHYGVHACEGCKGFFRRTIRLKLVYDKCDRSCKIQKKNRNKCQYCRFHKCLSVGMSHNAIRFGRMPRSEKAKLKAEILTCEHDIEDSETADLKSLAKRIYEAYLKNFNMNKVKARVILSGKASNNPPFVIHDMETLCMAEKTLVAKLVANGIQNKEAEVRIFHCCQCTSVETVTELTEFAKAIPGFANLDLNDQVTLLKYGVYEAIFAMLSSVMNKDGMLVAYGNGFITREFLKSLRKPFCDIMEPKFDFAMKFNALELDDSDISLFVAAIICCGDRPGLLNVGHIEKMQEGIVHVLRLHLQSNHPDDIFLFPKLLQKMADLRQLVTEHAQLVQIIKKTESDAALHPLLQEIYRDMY

Assay [10] is described as follows: TOX21_p53_BLA_p2_viability: Viability Assessment in the Tox21 HCT-116 p53 Agonism Beta-lactamase Assay, Phase 2 (AID 2283591).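 Also: compound exposure lasted 16 h at 37 °C; actives lower the ATP signal meaning cytotoxicity.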 The procedure, abridged: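 Cytotoxicity readout: CellTiter-Glo ATP luminescence, 30 min at room temperature, after the beta-lactamase read. Cells were HCT116 exposed 16 h at 37C to compounds pin-transferred at 217-fold dilution from DMSO stocks.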

Assay [11] in a line: TOX21_p53_BLA_p3_viability: Viability Assessment in the Tox21 HCT-116 p53 Agonism Beta-lactamase Assay, Phase 3 (AID 2283593).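 Also: cells exposed to compound for 16 h before reading.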 The method, boiled down: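 Cellular ATP was quantified by CellTiter-Glo luminescence, read after 30 min at room temperature. Beforehand, HCT116 cells (4000/well) received compound 5 h post-seeding, 217-fold diluted from DMSO, then incubated 16 h at 37C.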

For assay [12], the target named is Cellular tumor antigen p53 (Homo sapiens) (UniProt P04637). Kind of assay: TOX21_p53_BLA_p3_ratio: Tox21 HCT-116 p53 Agonism Beta-lactamase Assay, Ratio, Phase 3 (AID 2283596). The method, boiled down: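 Cells were seeded at 4000/well, rested 5 h at 37C, then dosed with DMSO compound solutions (217-fold dilution) for 16 h. CCF4-AM substrate was loaded for 2 h at room temperature, and the 460/530 nm emission ratio was fitted for gain of signal versus DMSO.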
Sequence of Cellular tumor antigen p53 (Homo sapiens) (P04637 whole entry, looked up): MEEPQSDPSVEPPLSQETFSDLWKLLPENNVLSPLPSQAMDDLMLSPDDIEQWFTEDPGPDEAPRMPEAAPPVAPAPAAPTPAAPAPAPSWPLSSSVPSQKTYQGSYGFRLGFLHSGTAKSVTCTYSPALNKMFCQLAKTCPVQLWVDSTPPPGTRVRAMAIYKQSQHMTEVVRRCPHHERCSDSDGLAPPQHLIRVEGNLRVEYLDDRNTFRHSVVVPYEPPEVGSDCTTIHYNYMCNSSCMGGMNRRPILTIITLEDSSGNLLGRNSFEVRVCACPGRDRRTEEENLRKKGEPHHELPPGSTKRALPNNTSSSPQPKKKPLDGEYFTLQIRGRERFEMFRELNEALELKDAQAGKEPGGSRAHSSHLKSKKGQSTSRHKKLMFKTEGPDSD

Assay [13] shares this target. Kind of assay: TOX21_p53_BLA_p5_ratio: Tox21 HCT-116 p53 Agonism Beta-lactamase Assay, Ratio, Phase 5 (AID 2283599). The procedure, abridged:
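Beta-lactamase reporter ratio (blue 460 nm over green 530 nm, 405 nm excitation) after 2 h CCF4-AM loading, in HCT-116 cells exposed 16 h at 37 C to compounds pinned at 217-fold dilution. Increases relative to DMSO baseline scored.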

A short description of assay [14]: TOX21_p53_BLA_p5_viability: Viability Assessment in the Tox21 HCT-116 p53 Agonism Beta-lactamase Assay, Phase 5 (AID 2283600). The procedure, abridged: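 Viability is taken from cellular ATP content, measured by luciferase luminescence in the same wells after the beta-lactamase ratio read. Cells are seeded at 4000 per well and exposed to DMSO-dissolved compounds, diluted 217-fold, for 16 h.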

In assay [15] the target is Cellular tumor antigen p53 (Homo sapiens) (UniProt P04637). Nature of the assay: TOX21_p53_BLA_p4_ratio: Tox21 HCT-116 p53 Agonism Beta-lactamase Assay, Ratio, Phase 4 (AID 2283601). The procedure, abridged: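 Signal is the blue/green (460nm/530nm) ratio of cleaved versus uncleaved CCF4-AM substrate, read after 2 h substrate loading. Cells were HCT116 carrying the p53-responsive beta-lactamase reporter, dosed 16 h at 37C, 5% CO2; CellTiter-Glo measured in parallel.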

Assay [16] in a line: ATG_GLI_CIS: Attagene CIS-FACTORIAL HepG2 Assay for human Zinc Finger Protein GLI1 (AID 2282945; active = hit-call score of the fitted dose curve at least 0.9, where 1 is the maximum; inactive = score below 0.9). The note with it: HepG2, Attagene cis-factorial reporter mRNA, GLI element; actives raise or lower the signal. The procedure, abridged:
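Bidirectional curve fits relative to DMSO, using reporter mRNA levels from RT-PCR plus capillary electrophoresis. Cells were HepG2 transiently carrying cis-regulated reporter constructs, harvested 24 h after dosing.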

Assay [17] can be described thus: ATG_SREBP_CIS: Attagene CIS-FACTORIAL HepG2 Assay for human Sterol Regulatory Element Binding (SREBP) (AID 2282962; active = hit-call score of the fitted dose curve at least 0.9, where 1 is the maximum; inactive = score below 0.9). The note with it: HepG2 Attagene cis-factorial SREBP reporter, mRNA; actives raise or lower the signal. The method, boiled down:
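Endogenous factor activity is measured in HepG2 through multiplexed reporter units under cis-element control. Following a 24 h incubation, reporter transcripts are reverse-transcribed, PCR-amplified and sized by capillary electrophoresis; activity is fitted in both directions relative to DMSO.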

Assay [18] deals with Hepatocyte nuclear factor 4-alpha (Homo sapiens) (UniProt P41235). Nature of the assay: ATG_HNF4a_TRANS: Attagene TRANS-FACTORIAL HepG2 Assay for human Hepatocyte Nuclear Factor 4 alpha (HNF4a) (AID 2282982). As to conditions: HepG2 HNF4a transactivation reporter, mRNA readout. The method, boiled down:
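Multiplexed reporter assay: transfected HepG2, 24 h exposure, total RNA → oligo(dT) RT → PCR → 6-FAM extension → HpaI digest → CE fluorescence. DMSO = negative control.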

Assay [19] deals with human Retinoid X Receptor beta (RXRb), RXRB (gene 6257) (UniProt P28702). Kind of assay: ATG_RXRb_TRANS: Attagene TRANS-FACTORIAL HepG2 Assay for human Retinoid X Receptor beta (RXRb) (AID 2283013). The procedure, abridged: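 Read-out: reporter mRNA induction via RT-PCR plus capillary electrophoresis fluorescence, analysed as signal increase relative to DMSO. Cells were human HepG2, transiently transfected with GAL4-UAS reporter constructs and chimeric receptor-Gal4 fusions, dosed for 24 h.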
Sequence of human Retinoid X Receptor beta (RXRb), RXRB (gene 6257) (P28702 whole entry, looked up, the tested form may be a part): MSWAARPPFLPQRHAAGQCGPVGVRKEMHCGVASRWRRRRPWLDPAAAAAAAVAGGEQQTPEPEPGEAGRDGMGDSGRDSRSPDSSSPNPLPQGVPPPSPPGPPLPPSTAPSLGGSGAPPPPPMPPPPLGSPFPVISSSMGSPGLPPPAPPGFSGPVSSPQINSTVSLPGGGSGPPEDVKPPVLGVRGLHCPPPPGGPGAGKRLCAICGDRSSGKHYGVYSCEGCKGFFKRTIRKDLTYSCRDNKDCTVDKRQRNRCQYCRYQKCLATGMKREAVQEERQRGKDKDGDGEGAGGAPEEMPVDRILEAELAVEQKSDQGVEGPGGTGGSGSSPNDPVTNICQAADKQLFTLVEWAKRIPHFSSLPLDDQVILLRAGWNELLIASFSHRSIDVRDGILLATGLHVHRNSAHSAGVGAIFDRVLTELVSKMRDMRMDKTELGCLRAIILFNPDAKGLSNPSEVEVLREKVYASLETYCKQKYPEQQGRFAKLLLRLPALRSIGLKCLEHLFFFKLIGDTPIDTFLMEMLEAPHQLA

Assay [20] can be described thus: ATG_GRE_CIS: Attagene CIS-FACTORIAL HepG2 Assay for human Glucocorticoid Response Elements (GRE) (AID 2282947; active = hit-call score of the fitted dose curve at least 0.9, where 1 is the maximum; inactive = score below 0.9). As to conditions: HepG2 GRE cis-reporter, Attagene multiplex mRNA; actives raise or lower the signal. The procedure, abridged: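 Multiplexed cis-reporter mRNA induction, HepG2, 24 h post-dose. RT-PCR, FAM-labelled, HpaI-digested amplicons by CE. Bidirectional fit vs DMSO.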

Sequence of Hepatocyte nuclear factor 6 (Homo sapiens) (Q9UBC0 whole entry, looked up): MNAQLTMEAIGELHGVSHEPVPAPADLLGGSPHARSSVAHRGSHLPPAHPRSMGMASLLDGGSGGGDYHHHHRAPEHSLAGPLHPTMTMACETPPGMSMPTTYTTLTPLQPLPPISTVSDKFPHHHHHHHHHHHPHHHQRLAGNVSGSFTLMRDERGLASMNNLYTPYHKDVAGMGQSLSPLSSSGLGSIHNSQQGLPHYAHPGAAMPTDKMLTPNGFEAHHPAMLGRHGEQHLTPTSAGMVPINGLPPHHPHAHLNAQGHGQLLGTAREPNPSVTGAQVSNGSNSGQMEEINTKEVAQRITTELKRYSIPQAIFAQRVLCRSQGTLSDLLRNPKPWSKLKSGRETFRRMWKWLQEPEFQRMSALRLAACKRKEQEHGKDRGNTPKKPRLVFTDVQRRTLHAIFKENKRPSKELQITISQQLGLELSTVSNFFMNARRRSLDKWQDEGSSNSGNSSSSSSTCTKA
Sequence of Signal transducer and activator of transcription 3 (Homo sapiens) (P40763 whole entry, looked up): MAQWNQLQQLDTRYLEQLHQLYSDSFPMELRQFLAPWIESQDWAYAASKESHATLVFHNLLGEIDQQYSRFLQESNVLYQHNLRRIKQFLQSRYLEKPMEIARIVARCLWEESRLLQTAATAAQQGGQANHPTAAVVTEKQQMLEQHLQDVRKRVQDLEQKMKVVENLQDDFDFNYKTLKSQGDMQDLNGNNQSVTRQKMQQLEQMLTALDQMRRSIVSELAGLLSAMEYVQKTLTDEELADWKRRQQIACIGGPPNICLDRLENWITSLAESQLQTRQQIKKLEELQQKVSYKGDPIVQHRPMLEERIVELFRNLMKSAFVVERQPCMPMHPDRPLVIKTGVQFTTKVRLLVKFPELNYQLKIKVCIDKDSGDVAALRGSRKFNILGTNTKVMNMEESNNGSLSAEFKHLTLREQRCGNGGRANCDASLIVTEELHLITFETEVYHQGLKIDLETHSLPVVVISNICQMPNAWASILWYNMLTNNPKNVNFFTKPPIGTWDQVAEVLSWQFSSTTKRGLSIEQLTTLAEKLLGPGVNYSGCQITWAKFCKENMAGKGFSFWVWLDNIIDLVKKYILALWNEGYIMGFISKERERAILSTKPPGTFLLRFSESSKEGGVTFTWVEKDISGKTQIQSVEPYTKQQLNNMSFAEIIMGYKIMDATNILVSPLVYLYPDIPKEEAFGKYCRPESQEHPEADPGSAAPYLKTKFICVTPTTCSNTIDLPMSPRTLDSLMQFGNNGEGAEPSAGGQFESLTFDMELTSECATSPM
Sequence of Heat shock factor protein 1 (Homo sapiens) (Q00613 whole entry, looked up): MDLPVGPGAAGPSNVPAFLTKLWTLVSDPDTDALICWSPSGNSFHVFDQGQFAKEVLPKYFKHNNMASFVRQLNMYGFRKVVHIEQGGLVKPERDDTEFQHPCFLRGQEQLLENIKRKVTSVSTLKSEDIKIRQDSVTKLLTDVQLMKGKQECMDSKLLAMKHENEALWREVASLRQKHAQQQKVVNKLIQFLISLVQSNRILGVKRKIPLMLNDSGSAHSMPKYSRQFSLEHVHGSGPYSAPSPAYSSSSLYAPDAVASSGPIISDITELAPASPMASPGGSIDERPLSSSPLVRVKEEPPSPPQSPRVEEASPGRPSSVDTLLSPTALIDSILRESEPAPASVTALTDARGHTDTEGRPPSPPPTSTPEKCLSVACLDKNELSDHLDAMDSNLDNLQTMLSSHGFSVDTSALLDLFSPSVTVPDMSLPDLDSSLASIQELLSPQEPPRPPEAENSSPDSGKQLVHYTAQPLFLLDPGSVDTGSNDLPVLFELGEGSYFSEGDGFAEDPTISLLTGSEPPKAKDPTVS
Sequence of Hepatocyte nuclear factor 4-alpha (Homo sapiens) (P41235 whole entry, looked up): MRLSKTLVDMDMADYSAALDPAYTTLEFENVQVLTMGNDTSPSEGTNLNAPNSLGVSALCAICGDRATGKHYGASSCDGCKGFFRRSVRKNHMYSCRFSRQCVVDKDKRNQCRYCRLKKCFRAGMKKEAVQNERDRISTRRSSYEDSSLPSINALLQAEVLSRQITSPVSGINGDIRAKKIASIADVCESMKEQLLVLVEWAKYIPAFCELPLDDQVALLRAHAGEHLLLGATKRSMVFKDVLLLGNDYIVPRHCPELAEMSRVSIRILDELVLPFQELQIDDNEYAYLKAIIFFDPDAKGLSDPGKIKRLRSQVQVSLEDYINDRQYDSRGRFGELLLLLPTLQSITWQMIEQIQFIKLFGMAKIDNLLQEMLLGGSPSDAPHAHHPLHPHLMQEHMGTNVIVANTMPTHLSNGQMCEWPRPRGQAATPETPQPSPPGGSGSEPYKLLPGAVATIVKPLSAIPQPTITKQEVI

`C[Si](C)(C)O[Si](C)(C)O[Si](C)(C)C`: the compound was called inactive in assay [1], in assay [2], in [3], in assay [4], in [5] and in [6]. The call in [7], in assay [8], in [9], in assay [10], in [11] and in [12] was inactive. Further, the result in [13], in assay [14] and in assay [15] was inactive.

On to `OCCN(CCO)c1cccc(Cl)c1`, for which the compound was classed as inactive in assay [16], in assay [1], in assay [2], in [3], in assay [17] and in assay [18]. In addition, the outcome in [5], in assay [6], in assay [19], in assay [10], in [12] and in [13] was inactive. For the same compound, the result in [15] was inactive. In addition, the concentration at half-maximal activity (AC50) in [7] was 175 µM (active).

`CCCCn1cc[n+](C)c1`: the compound was classed as inactive in assay [16], in assay [1], in assay [4], in assay [18], in assay [5] and in assay [7]. In addition, the compound was called inactive in [8] and in [19].

`CCCCCCCCCCC1CO1` (stereo unspecified): the AC50 is 159 µM (active) in assay [16], 100 µM (active) in assay [17] and 128 µM (active) in assay [7]. Besides, the compound was classed as inactive in [1], in [3], in assay [6], in [9], in [19] and in assay [12]. The result in assay [15] was inactive.

With `CN(C)CCC(c1ccc(Cl)cc1)c1ccccn1` (stereo unspecified), the call in [20], in [2], in assay [17], in assay [5], in assay [6] and in [7] was inactive. Further, the call in assay [8], in assay [10], in assay [11], in [12] and in assay [14] was inactive.

Regarding `NC(N)=Nc1nc(CSCCC(N)=NS(N)(=O)=O)cs1`, the outcome in assay [16], in assay [20], in assay [17], in assay [4], in assay [5] and in [8] was inactive. The result in [9], in assay [19], in assay [10], in [12], in assay [13] and in [14] was inactive. For the same compound, the outcome in [15] was inactive.
